Data on 34 molecules can be found in PubChem BioAssay (NCI).

SMILES strings stand for the structures. About 83,000 compounds went through this panel and 20% of them were active in at least one assay; those are over-represented in the sample as a whole.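 96-well plates, one dose, 48 hours. Percent growth reported; active if below 10.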 Unmarked numbers belong to inactive results. Activity calls are given as the source filed them.

This assay has as its system MDA-MB-468 breast. Put plainly: NCI-60 one-dose screen, 48 h (100 = growth as untreated, 0 = no growth, -100 = all killed). Particulars: 10 µM unless noted.
As for `O=C(CCCCC(=O)Oc1c(Cl)cc(Cl)cc1[N+](=O)[O-])Oc1c(Cl)cc(Cl)cc1[N+](=O)[O-]`, the growth was 113%.

Take `CN1CCN(Cc2ccc(NC(=O)c3cncc(C#Cc4cnc5ccc(N)nn45)c3)cc2C(F)(F)F)CC1`: the growth is 25.5%. Turning to `CN(C)CCS(=O)(=O)Nc1cc(-c2ccc3ncnc(Nc4ccc(F)c(Cl)c4)c3c2)cnc1Cl`, the growth is -53% (active). For the molecule `COc1ccc(C(=O)Nc2cccc(C3CC(=O)c4c(cc(OC)c(OC)c4OC)O3)c2)cc1` (centres undefined), the growth is -2.79% (active).

On to `COc1cc(CNC(=O)CCCC/C=C/C(C)C)ccc1OCc1cn(-c2ccc(C(F)(F)F)cc2)nn1`, for which the growth was 84.8%. Regarding `CC1Cc2ccccc2N1NC(=O)c1ccc(Cl)c(S(N)(=O)=O)c1` (centres undefined), the growth was 94.8%. For `COc1ccc([C@@H]2[C@@H](O)C(=O)N2c2cc(OC)c(OC)c(OC)c2)cc1Cl` the value was 22.8%; for `CN(C)c1ccc2cc(-c3nc4ccccc4s3)c(N)nc2c1`, 56.9%.

Consider `CCCCCCCC[C@@H](O)CC(=O)N[C@@H](CC(N)=O)C(=O)N[C@@H](CCC(N)=O)C(=O)N[C@@H](CC(=O)c1cc(C)cc(O)c1C(=O)c1c(O)cccc1O)CC(C)C`, for which the growth is 3.34% (active).

`N#CCC1=NC(c2cccs2)=Nc2ccccc2S1`: the growth is 82.2%. In the case of `S=c1nc2oc(-c3ccccc3)c(-c3ccccc3)c2c(/N=C\c2ccco2)[nH]1` it was 91.6%; in that of `C=C1C(=O)O[C@H]2[C@H]1CC/C(CNC(=O)/C=C/c1ccc(Cl)cc1Cl)=C\CC[C@@]1(C)O[C@@H]21`, -89.2% (active). For `C/C(=N/N)c1nnn(-c2ccc(Br)cc2)c1C`, the growth is 94.8%. With `CC(=O)Oc1ccc(N2C(=O)C(Cl)=C(Nc3cccc(C(F)(F)F)c3)C2=O)cc1`, the growth was 96.1%.

Take `O=C1C(N2CCOCC2)=C(I)C(=O)c2ncccc21`: the growth is 42%. Consider `Cc1cc(C2(c3cc(C)c(O)cc3C)OS(=O)(=O)c3ccccc32)c(C)cc1O`, for which the growth is 114%. In the case of `COc1cc(C(=O)c2cc(C(C)=O)c3c4ccccc4ccn23)cc(OC)c1OC` it was 42.1%; in that of `c1ccc(-c2nc3nonc3nc2-c2ccccc2)cc1`, 38.9%. Turning to `Cn1cc(-c2ccc(F)c(C(F)(F)F)c2)nc1C1CCN(c2ncnc3[nH]ncc23)CC1`, the growth was 64.6%. For `COc1ccc(-c2nsc3c2NC(=O)CC3c2ccc(F)cc2)cc1` (centres undefined) the value was 1.54% (active); for `C/C(=N/O)c1ccc(NC(=O)Cn2nc(-c3ccc(Cl)cc3)nc2N)cc1`, 100%; for `COC(=O)c1c(C(=O)OC)c2n(CC(=O)Nc3cccc4cccnc34)c3ccccc3n2c1C(=O)c1ccc(C)cc1`, 98.6%. For `CO/N=C1\CCc2c(sc(NC(=O)c3cccc(C(F)(F)F)c3)c2C(N)=O)C1` the value was 29.9%; for `O=C(O)CNS(=O)(=O)c1ccc(Oc2ccc(S(=O)(=O)NCC(=O)O)cc2)cc1`, 107%; for `Nc1cc(Br)c(-c2nn3c(CCC(=O)c4nc5ccccc5[nH]4)nnc3s2)c(Br)c1`, 91.8%. On to `CC[C@]12C=CCN3CC[C@@]4(c5cc(NC(=O)CCC(=O)O[C@H]6CC[C@H]7[C@@H]8CC[C@H]9CC(=O)CC[C@]9(C)[C@H]8CC[C@]67C)c(OC)cc5N(C)[C@H]4[C@@](O)(C(=O)OC)[C@@H]1OC(C)=O)[C@@H]32`, for which the growth was 73%. In the case of `COc1ccc(-c2nc(SCCC(C)C)nc(N/N=C(/C)c3ccc(C)cc3)c2C#N)cc1` it was 105%; in that of `Cc1ccc2nc(NC(=O)CSc3nc(Nc4ccc([N+](=O)[O-])cc4)c(C#N)c(-c4ccccc4)n3)sc2c1`, 105%; in that of `Cc1ccc2c3c(c(=O)[nH]c2c1)C1(C(C#N)=C(N)O3)c2cc(Br)ccc2-c2ccc(Br)cc21`, 6.75% (active). For `CS(=O)(=O)c1ccc(C(=O)N/N=C/c2ccccc2O)cc1` the value was 64.7%; for `Clc1cccc(-c2nc(-c3cccs3)no2)c1`, 3.37% (active). Regarding `COc1cc(C2CC(c3ccc(Nc4ccnc5cc(Cl)ccc45)cc3)=NN2c2ccc(Cl)cc2)cc(OC)c1OC` (centres undefined), the growth was 41.9%. In the case of `CC1=C(C)C(=O)C(Nc2cccc(C(=O)OC(C)(C)C)c2)=C(Cl)C1=O` it was -23.6% (active); in that of `N#C/C(=C\C=C\c1ccc(-c2cc(Cl)ccc2Cl)o1)c1nc2ccccc2s1`, 109%.
